We go through 61 molecules from PubChem BioAssay AID431 (Sanford-Burnham Center for Chemical Genomics, 2006).

The campaign covered roughly 63,000 compounds. About 1,100 (1.7%) were called active.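 The calls were made as follows: active = compounds whose percent cytotoxicity in the single-dose primary screen, scaled between solvent and toxic-drug controls, exceeds 50; inactive = the rest.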 Shown is part of a subset that was picked to be rich in actives. Measured potencies and affinities stand elsewhere.

The assay is described as follows: cytotoxicity in KRAS-transformed pancreatic duct cells, primary screen, cell-based, fluorescence, HTS (AID 431).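 Also: 0% = DMSO solvent wells and 100% = doxorubicin-treated wells.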 Particulars: HPDE-C7K KRASV12 cells, Alamar Blue viability, 48 h; at 10 µM; active compounds read high.
With `Cc1nc2ccccc2c(=O)n1/N=C/c1cccnc1`, the cytotoxicity is 20.1% (inactive).

On to `c1ccc(-n2nnnc2Oc2cccc3cccnc23)cc1`, for which the cytotoxicity was -4.5% (inactive).

Turning to `CCn1c(SCC(=O)Nc2ccc(N3CCOCC3)c(Cl)c2)nnc1-c1ccc(N)cc1`, the cytotoxicity is 3.4% (inactive).

In the case of `Cc1ccc2[nH]c3c(N4CCN(Cc5ccc6c(c5)OCO6)CC4)ncnc3c2c1`, the cytotoxicity was 34.4% (inactive).

With `O=C(c1ccc(S(=O)(=O)N2CCCC2)cc1)N1CCN(Cc2ccc3c(c2)OCO3)CC1`, the cytotoxicity is 4.3% (inactive).

As for `O=C(COc1ccccc1)Nc1cccc(-c2nnc(-c3ccccc3)o2)c1`, the cytotoxicity is 8.5% (inactive).

With `C=Cn1c(N2CCOCC2)nc2c1c(=O)[nH]c(=O)n2C`, the cytotoxicity was -2.9% (inactive).

Regarding `CCN(CC)CCN1C(=O)C(=O)/C(=C(/O)c2ccc(Cl)cc2)C1c1ccncc1` (stereo unspecified), the cytotoxicity was -16.4% (inactive).

Regarding `Nc1cc(N)cc(-c2nc3ccccc3o2)c1`, the cytotoxicity was 15.3% (inactive).

As for `Cc1nc(NC(=O)c2csc3ccccc23)sc1C`, the cytotoxicity was 2.8% (inactive).

Take `Cc1ccc2[nH]c(=O)c(CN(Cc3ccc4c(c3)OCO4)Cc3nnnn3C3CCCC3)cc2c1`: the cytotoxicity is -0.4% (inactive).

`Cc1cc(C)c2c(CN3CCN(C)CC3)cc(=O)oc2c1`: the cytotoxicity was 9.6% (inactive).

Consider `CCC(=O)NCCC(c1ccco1)c1ccccc1OC` (stereo unspecified), for which the cytotoxicity is -5.9% (inactive).

In the case of `COC(=O)c1ccccc1S(=O)(=O)N(Cc1ccco1)Cc1cc2cc(OC)ccc2[nH]c1=O`, the cytotoxicity is -1.7% (inactive).

`Cc1ccccc1Nc1cc2ccccc2c(=O)[nH]1`: the cytotoxicity is 73.3% (active).

Consider `c1cncc(Nc2nc(-c3ccncc3)cs2)c1`, for which the cytotoxicity is 4.9% (inactive).

Regarding `Cc1onc(-c2ccccc2Cl)c1C(=O)Oc1cc(N)n(S(=O)(=O)c2ccc(F)cc2)n1`, the cytotoxicity is 36.8% (inactive).

Take `c1csc(C2C3=C(Nc4ncnn42)c2ccccc2OC3)c1` (stereo unspecified): the cytotoxicity was 8.9% (inactive).

Regarding `OCc1nnn(-c2cccc(C(F)(F)F)c2)c1CO`, the cytotoxicity was -2.5% (inactive).

With `N#Cc1ccc(NC(=O)Nc2ccc(Cl)cc2)cc1`, the cytotoxicity was 67.5% (active).

Turning to `COc1ccc(/C=N/n2c(N)nc3ccccc32)cc1OC`, the cytotoxicity was -9.4% (inactive).

For `CCc1nc(NCC2CCCO2)c(C#N)c2c1COC(C)(C)C2` (stereo unspecified), the cytotoxicity was -3% (inactive).

For the molecule `O=C(Nc1ccc(F)c(Cl)c1)c1ccc2c(=O)n3c(nc2c1)CCCCC3`, the cytotoxicity is -3.7% (inactive).

`CC(=O)Oc1c(S(=O)(=O)c2ccc(C)cc2)c(C)nn1C(C)(C)C`: the cytotoxicity is 3.3% (inactive).

As to `Cc1ccc2c(c1)c1c3n2CCN(C(=O)CN2CCN(C)CC2)C3CCC1` (stereo unspecified), the cytotoxicity was 42.5% (inactive).

Turning to `CCOc1cccc(C(=O)Nc2ccc(N(CC)CC)cc2)c1`, the cytotoxicity is 87.5% (active).

With `Cc1ccc(-c2nnn(CC(=O)N(Cc3cccs3)C(C(=O)NC3CCCC3)c3ccco3)n2)o1` (stereo unspecified), the cytotoxicity is 66.5% (active).

Take `Cc1nnc2sc(-c3cccc(NC(=O)c4ccc(-c5cccc(Cl)c5)o4)c3)nn12`: the cytotoxicity was -2.2% (inactive).

`CCCCn1c(NC(=O)CC)c(C#N)c2nc3ccccc3nc21`: the cytotoxicity was -5.1% (inactive).

`Cn1cc(/C=N/n2cnc3scc(-c4ccccc4)c3c2=O)c2ccccc21`: the cytotoxicity was 48.5% (inactive).

In the case of `CC(/C(O)=C(\C#N)c1nc2ccccc2n1C)N1C(=O)c2ccccc2C1=O` (stereo unspecified), the cytotoxicity was 0.7% (inactive).

With `Cn1cnc2c(N3CCCCC3)nccc21`, the cytotoxicity is 3.7% (inactive).

For the molecule `CCOc1ccc(C2CC(=O)NC(SCC(=O)OC)=C2C#N)cc1` (stereo unspecified), the cytotoxicity was -6.5% (inactive).

Turning to `CNC(=O)c1ccc(N(Cc2ccccc2C)S(C)(=O)=O)cc1`, the cytotoxicity was 2.8% (inactive).

With `Cc1ccc(Nc2nc(N)nc(CN3CCN(C)CC3)n2)cc1C`, the cytotoxicity was -27.5% (inactive).

Regarding `COc1cccc(/C=N/n2c(CO)nc3ccccc32)c1OC`, the cytotoxicity is -4.1% (inactive).

As to `Cc1ccccc1Cn1cc(NC(=O)c2noc3c2CC(C(C)(C)C)CC3)cn1` (stereo unspecified), the cytotoxicity is -6.5% (inactive).

Consider `Cc1ccc2c(c1)nnn2C1CCN(C(=O)c2cccs2)CC1`, for which the cytotoxicity was -4.8% (inactive).

For the molecule `CCN1CCN(c2ncc3c(n2)CC(c2ccc(OC)c(OC)c2)CC3=O)CC1` (stereo unspecified), the cytotoxicity is 14.6% (inactive).

In the case of `COC(=O)c1sc(Nc2ccccc2)nc1C`, the cytotoxicity was 0.2% (inactive).

On to `CCc1c(C)nc2ncnn2c1NCCc1ccc(OC)cc1`, for which the cytotoxicity is 64.2% (active).

Turning to `Cc1cccc(-n2c(CCCN3C(=O)c4ccccc4C3=O)nc3ccccc3c2=O)n1`, the cytotoxicity is -9.8% (inactive).

For `CCOC(=O)c1cc(-c2ccc(/C=N\n3cnnc3)o2)ccc1Cl`, the cytotoxicity is -11% (inactive).

As to `CCOc1cccc(C(=O)Nc2ccc(N3CCN(S(C)(=O)=O)CC3)cc2)c1`, the cytotoxicity is -10% (inactive).

Consider `Cc1cc(=O)n2[nH]c(C)c(-c3ccccc3)c2n1`, for which the cytotoxicity is -7% (inactive).

Turning to `CCc1ccc(NC(=O)CSC2=C(C#N)C(c3ccco3)C3=C(CCCC3=O)N2)cc1` (stereo unspecified), the cytotoxicity is 8.2% (inactive).

Consider `Oc1c(CN2CCOCC2)cc(COCc2ccccc2)c2cccnc12`, for which the cytotoxicity was 30.7% (inactive).

As for `CCN1CCCC1CN(Cc1cc2cc(C)cc(C)c2[nH]c1=O)C(=O)Nc1ccccc1OC` (stereo unspecified), the cytotoxicity was 20.9% (inactive).

`CCSc1sccc1C1C(C#N)=C(N)N(c2cccnc2)C2=C1C(=O)CC(C)(C)C2` (stereo unspecified): the cytotoxicity is 30.9% (inactive).

On to `Cc1cc(C(=O)N2CCN(c3cccc(Cl)c3)CC2)c(C)o1`, for which the cytotoxicity was 62.7% (active).

In the case of `COc1ccc(N(CC(=O)Nc2cc(C)ccc2OC)S(=O)(=O)c2c(C)noc2C)cc1`, the cytotoxicity is 9.5% (inactive).

Turning to `Cc1c(NC(=O)OCCSc2nc(N(C)C)nc(N(C)C)n2)sc(=S)n1C`, the cytotoxicity was 66% (active).

As to `Nc1c(C(=O)NC2CCCC2)c2nc3ccccc3nc2n1/N=C/c1cccnc1`, the cytotoxicity is 66.8% (active).

Turning to `COc1ccccc1-c1nnc2n1N=C(c1ccc(O)c(O)c1)CS2`, the cytotoxicity was 54.8% (active).

For the molecule `O=c1oc2ccc3ccccc3c2cc1-c1nnc(-c2ccccc2)o1`, the cytotoxicity is -4.9% (inactive).

`O=C(COc1ccc(Cl)cc1)NCc1nnc(SCC(=O)Nc2ccccc2)o1`: the cytotoxicity was -7.7% (inactive).

Take `N#Cc1cc(Oc2cccc3cccnc23)c(-n2nnc3ccccc32)cc1C#N`: the cytotoxicity was 74.9% (active).

For the molecule `COC(=O)Nc1nc2ccc(Sc3ccccc3)cc2[nH]1`, the cytotoxicity is 57.5% (active).

`CC1CCCN(CCCNC(=O)c2coc3nc4ccccc4nc23)C1` (stereo unspecified): the cytotoxicity is 9.2% (inactive).

As for `Cc1onc(-c2ccccc2Cl)c1C(=O)NCc1ccc(S(N)(=O)=O)cc1`, the cytotoxicity is -0.7% (inactive).

`Cc1nc2sc(C(c3cccc(F)c3)N3CCC(O)CC3)c(O)n2n1` (stereo unspecified): the cytotoxicity was -0.3% (inactive).
